# Calls of active or inactive are those of the source. The call rests on the fitted dose curve; in most records, active means well fitted curve in the direction sought with a large enough effect; inconclusive means small, poorly fitted or top-dose-only effect, or effect the other way, or another doubt; inactive means no such curve, though single readings can be large or run the other way.
# Target: Beta-2 adrenergic receptor (Homo sapiens) (UniProt P07550)
# Experiment: qHTS validation assay of beta-arrestin-biased ligands of beta2-adrenergic receptor (AID 485366)
# Settings: cell-based beta-arrestin recruitment to ADRB2, qHTS; series mostly up to 46.1 µM
# Description: NIH Molecular Libraries Probe Production Network [MLPCN]
# NIH Chemical Genomics Center [NCGC]
# PI: Bryan Roth and Bob Lefkowitz
# The concept of biased agonism is an emerging concept of molecular pharmacology which proposes that seven transmembrane receptors (7TMRs) or G protein-coupled receptors (GPCRs), exist in multiple signaling conformations and complexes and that ligands (either agonists or antagonists) can induce signaling biased responses for distinct signal transduction cascades.
# Furthermore, accumulating evidence over the last decade has drawn attention to a novel function of beta-arrestins as signal transducers that scaffold various signaling molecules upon activation of 7TMRs. […] This beta-arrestin-biased signaling presumably leads to distinct physiological outcomes from those by G protein activation.
# Additionally, the active receptor conformations which […] on this beta-arrestin signaling are likely different from those activating G protein signaling
# The goal of this screening project will be to discover and optimize novel beta-arrestin-biased ligands for beta2-AR signaling. A luminescent cell-based assay for beta2-AR-mediated agonism, known as the Tango assay, has been validated in which ligand binding of a recombinant beta2-AR and subsequent recruitment of a recombinant beta-arrestin lead to the release of the transcriptional activator tTA, which upregulates transcription of a tTA-responsive luciferase gene. […] Compounds were screened as a concentration-titration series that ranged from 46 microM to 0.6 nM.
# NCGC Assay Protocol Summary:
# Tango cells were dispensed into white, solid, tissue-culture-treated 1536-well plates at 1500 cells/well in DMEM, containing 1% fetal bovine serum (FBS). Then, 23 nL of compounds or DMSO were delivered to each well using a pin tool. Plates were incubated at 37 degrees C, 5% CO2 for 18 hr. Then 2.5 uL luminescent substrate mix (in-house prepared: 150 mM Tris-Cl, pH 7.6, 3 mM MgCl2, 1% Triton X-100, 5 mM DTT, 0.5 mM CoA, 0.15 mM ATP, 0.44 mM D-luciferin, final concentrations) was added to each well. Plates were then incubated for 15 minutes at room temperature, and subsequently measured on a ViewLux plate reader for luminescent signal using a clear filter with a 10 second exposure and 2x binning. The %Activity was determined from the corrected luminescence values.
# Concentration-response curves were fitted to the signals arising from the resulting luminescence. The concentration-effect curves were then classified based on curve quality (r2), response magnitude and degree of measured activity, and compounds were subsequently categorized based on their curve class.
# Keywords: biased agonism, beta2-AR, beta-arrestin, GPCR, 7TMR, Tango, luminescence, MLSMR, MLPCN, NIH Roadmap, qHTS, NCGC
# Sequence of Beta-2 adrenergic receptor (Homo sapiens) (P07550 whole entry, looked up): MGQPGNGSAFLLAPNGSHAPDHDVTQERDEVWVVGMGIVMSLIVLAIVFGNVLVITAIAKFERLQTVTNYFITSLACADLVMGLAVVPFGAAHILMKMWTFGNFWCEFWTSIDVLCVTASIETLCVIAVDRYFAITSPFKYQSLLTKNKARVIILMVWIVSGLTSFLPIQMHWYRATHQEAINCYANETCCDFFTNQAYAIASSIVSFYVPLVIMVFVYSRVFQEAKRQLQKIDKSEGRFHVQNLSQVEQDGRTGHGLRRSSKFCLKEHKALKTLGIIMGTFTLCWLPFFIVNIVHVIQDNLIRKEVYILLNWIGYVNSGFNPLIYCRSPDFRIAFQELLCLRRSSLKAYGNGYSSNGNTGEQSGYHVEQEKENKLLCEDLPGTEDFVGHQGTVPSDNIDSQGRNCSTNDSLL
row,Structure (SMILES),outcome
1,CCC1(c2ccccc2)C(=O)NCNC1=O,inactive
2,Cn1c(=O)c2c(ncn2C)n(C)c1=O,inactive
3,CN1CCN(CCCN2c3ccccc3Sc3ccc(Cl)cc32)CC1,inactive
4,COc1cc2nc(N3CCN(C(=O)c4ccco4)CC3)nc(N)c2cc1OC,inactive
5,COc1ccccc1OCC(O)CN1CCN(CC(=O)Nc2c(C)cccc2C)CC1 (stereo not given),inactive
6,Cc1ccccc1N1C(=O)c2cc(S(N)(=O)=O)c(Cl)cc2NC1C (stereo not given),inactive
7,COc1cc2nc(N3CCN(C(=O)C4COc5ccccc5O4)CC3)nc(N)c2cc1OC (stereo not given),inactive
8,CN(Cc1cnc2nc(N)nc(N)c2n1)c1ccc(C(=O)N[C@@H](CCC(=O)O)C(=O)O)cc1,inactive
9,CS(=O)(=O)Nc1ccc([N+](=O)[O-])cc1Oc1ccccc1,inactive
10,CC(COc1ccccc1)N(CCCl)Cc1ccccc1 (stereo not given),inactive
11,NC12CC3CC(CC(C3)C1)C2,inactive
12,CN(C)CCCN1c2ccccc2CCc2ccc(Cl)cc21,inactive
13,CN(C)c1nc(N(C)C)nc(N(C)C)n1,inactive
14,COc1cc2nc(N(C)CCCNC(=O)C3CCCO3)nc(N)c2cc1OC (stereo not given),inactive
15,NCCCCCC(=O)O,inactive
16,Cc1cnc(C(=O)NCCc2ccc(S(=O)(=O)NC(=O)NC3CCCCC3)cc2)cn1,inactive
17,CC#C[C@]1(O)CC[C@H]2[C@@H]3CCC4=CC(=O)CCC4=C3[C@@H](c3ccc(N(C)C)cc3)C[C@@]21C,inactive
18,Cc1cc(C(C)(C)C)cc(C)c1CC1=NCCN1,inactive
19,CCOC(=O)C(C)(C)Oc1ccc(Cl)cc1,inactive
20,CC(C(=O)O)c1cccc(C(=O)c2ccccc2)c1 (stereo not given),inactive

row,Structure (SMILES),outcome
1,CCN1CCCC1CNC(=O)c1cc(S(=O)(=O)CC)c(N)cc1OC (stereo not given),inactive
2,CN1CCC(=C2c3ccccc3CC(=O)c3sccc32)CC1,inactive
3,CC(CCc1ccc(O)cc1)NCCc1ccc(O)c(O)c1 (stereo not given),inactive
4,COc1ccccc1N1CCN(CC(O)COc2cccc3ccccc23)CC1 (stereo not given),inactive
5,N[C@@H](Cc1c[nH]c2ccc(O)cc12)C(=O)O,inactive
6,CN1C2CCC1CC(OC(=O)C(CO)c1ccccc1)C2 (stereo not given),inactive
7,CN(C)CCOC(c1ccccc1)c1ccccc1,inactive
8,CN(C)C(=O)C(CCN1CCC(O)(c2ccc(Cl)cc2)CC1)(c1ccccc1)c1ccccc1,inactive
9,NS(=O)(=O)c1cc2c(cc1Cl)NCNS2(=O)=O,inactive
10,CN1CCC(=C2c3ccccc3C=Cc3ccccc32)CC1,inactive
11,OCCN(CCO)c1nc(N2CCCCC2)c2nc(N(CCO)CCO)nc(N3CCCCC3)c2n1,inactive
12,NCCc1cnc[nH]1,inactive
13,Fc1ccc([C@@H]2CCNC[C@H]2COc2ccc3c(c2)OCO3)cc1,inactive
14,CN1C(C(=O)Nc2ccccn2)=C(O)c2ccccc2S1(=O)=O,inactive
15,CC12CC3CC(C)(C1)CC(N)(C3)C2,inactive
16,Cn1cnc2c1c(=O)[nH]c(=O)n2C,inactive
17,Clc1ccc2nsnc2c1NC1=NCCN1,inactive
18,O=C1N(c2ccccc2)c2ccccc2C1(Cc1ccncc1)Cc1ccncc1,inactive
19,CC(C)(Oc1ccc(C2CC2(Cl)Cl)cc1)C(=O)O (stereo not given),inactive
20,C[C@H]1c2cccc(O)c2C(O)=C2C(=O)[C@]3(O)C(O)=C(C(N)=O)C(=O)[C@@H](N(C)C)[C@@H]3[C@@H](O)[C@@H]21,inactive
